Measured values reported in PubChem BioAssay (NCI).
This is part of a sample that, as a whole, favours compounds with a hit. Of some 83,000 tested, about 20% had one in any assay.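 Interpretation: 100, growth as untreated; towards 0, rising growth inhibition; 0, no net growth; 0 to -100, cell death. Compounds scoring below 10 were considered active.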 Calls of active or inactive are those of the source.

Key:
Experiment in all cases: NCI-60 one-dose screen, 48 h (100 = growth as untreated, 0 = no growth, -100 = all killed)
HCT-15 colon = conditions: 10 µM unless noted
HT29 colon = conditions: 10 µM unless noted
SNB-19 CNS = conditions: 10 µM unless noted
U251 CNS = conditions: 10 µM unless noted
PC-3 prostate = conditions: 10 µM unless noted
SK-MEL-5 melanoma = conditions: 10 µM unless noted
UACC-62 melanoma = conditions: 10 µM unless noted
LOX IMVI melanoma = conditions: 10 µM unless noted
SK-MEL-28 melanoma = conditions: 10 µM unless noted
EKVX NSCLC = conditions: 10 µM unless noted
SN12C renal = conditions: 10 µM unless noted
UO-31 renal = conditions: 10 µM unless noted
TK-10 renal = conditions: 10 µM unless noted
ACHN renal = conditions: 10 µM unless noted
CAKI-1 renal = conditions: 10 µM unless noted
A498 renal = conditions: 10 µM unless noted
CCRF-CEM leukemia = conditions: 10 µM unless noted
MOLT-4 leukemia = conditions: 10 µM unless noted
SK-MEL-2 melanoma = conditions: 10 µM

Measured: growth

CCN(CC)CCN1C(=O)c2cccc3c(-c4ccc5c(c4)ncn5C4CCCCC4)ccc(c23)C1=O
inactive: SNB-19 CNS 32.6% | U251 CNS 14.7% | UACC-62 melanoma 22% | EKVX NSCLC 15.6% | SN12C renal 23.8% | TK-10 renal 32.1% | ACHN renal 10% | CAKI-1 renal 19.7% | CCRF-CEM leukemia 11.4%
active: HCT-15 colon 8.61% | HT29 colon 0.739% | PC-3 prostate 5.21% | SK-MEL-5 melanoma -96.6% | LOX IMVI melanoma -81.6% | SK-MEL-28 melanoma -38.2% | UO-31 renal -23.7% | A498 renal -11.6% | MOLT-4 leukemia -9.62%

COc1cc2c3c(c1)nc(C)n3CCC2
inactive: HCT-15 colon 98.2% | HT29 colon 97.2% | SNB-19 CNS 101% | U251 CNS 91.9% | PC-3 prostate 90.1% | SK-MEL-5 melanoma 97.4% | UACC-62 melanoma 100% | LOX IMVI melanoma 92.7% | SK-MEL-28 melanoma 106% | SK-MEL-2 melanoma 100% | EKVX NSCLC 95.5% | SN12C renal 99.6% | UO-31 renal 91.1% | TK-10 renal 99% | ACHN renal 108% | A498 renal 100% | CCRF-CEM leukemia 93.2% | MOLT-4 leukemia 98.4%

C=C1[C@@H](O)C[C@H]2C(C)(C)C[C@H](Cl)C[C@]2(C)[C@H]1C[C@H](O)[C@H]1CC(=O)NC1=O
active: HCT-15 colon -13.7% | HT29 colon -23.6% | SNB-19 CNS -20.7% | U251 CNS -16.8% | PC-3 prostate -19% | SK-MEL-5 melanoma -70.1% | UACC-62 melanoma -72.4% | LOX IMVI melanoma -71.9% | SK-MEL-28 melanoma -26.1% | SK-MEL-2 melanoma -70.4% | EKVX NSCLC -25.1% | SN12C renal -28.9% | UO-31 renal -26.1% | TK-10 renal -18.6% | ACHN renal -26.2% | CAKI-1 renal 1.87% | A498 renal -76% | CCRF-CEM leukemia 0.532% | MOLT-4 leukemia -11.2%
